The entries come from a sample that favours hits as a whole.
Pf Dd2 inh: blocks in vitro growth of P. falciparum Dd2; P. falciparum Dd2 growth, SYBR Green, 72 h; Potency, µM (series often up to 28.9 µM), without a hit: top-dose activity, negative = inhibition, usual class: inhibitors; 120,000 compounds, 4.3% hits; active = well fitted inhibition curve with a large enough effect;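 also: plate controls were DMSO vehicle for no effect and reference drug for full effect; nearly all actives have a fitted effect of over 65% in size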
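Infected erythrocytes (Dd2, 0.3% parasitemia, 2.5% hematocrit final) are added to compound in RPMI-1640/Albumax II medium, grown 72 h at 37C in low oxygen, then lysed with saponin/Triton-X containing SYBR Green and read by fluorescence.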
The depositor's hits bear a star; i = inactive; [ ] = remark or other dose. Potency is read from the fitted curve at half-maximal effect.

SMILES	Pf Dd2 inh
Cc1cccc(C(=O)N2C(C(=O)NCc3ccccc3)COC23CCN(C(=O)CC(C)(C)C)CC3)c1 (configuration not stated)	7.9µM*
COC(=O)[C@]1(C)N[C@H](c2cc(F)c(OC)c(Cl)c2)[C@@H]2C(=O)N(C)C(=O)[C@@H]21	9%
CN(C)c1ccc(CN2CC[C@H](c3nc4ccc(C(F)(F)F)cc4[nH]3)C2)cc1	5.6µM*
Cc1n[nH]c(C)c1CNC(=O)CCC[C@@H]1[C@H]2CCCN3CCC[C@@H](CN1Cc1ccccc1)[C@@H]23	-12%
O=C1NCCN(C(=O)Cn2ncc3ccccc3c2=O)C1Cc1cnc[nH]1 (configuration not stated)	0%
CCc1ccccc1Nc1nn2c(=O)c3ccc(C(=O)NC4CCCCC4)cc3nc2s1	-20%
CCN(Cc1ccncc1)C(=O)CC(c1ccccc1)c1ccc2c(c1)OCO2 (configuration not stated)	i
O=C(NCCc1c[nH]c2ccccc12)[C@@H]1C[C@H]2C(=O)NCCCCCCN(C(=O)c3ccco3)[C@H]2C1	1.1µM*
Cc1ccc(-c2nc3ccccc3[nH]2)cc1NC(=O)COc1cccc(C)c1C	7.1µM*
O=C1NCCCCCCN(S(=O)(=O)c2cccnc2)[C@H]2C[C@H](c3nc(-c4cccnc4)no3)C[C@@H]12	2.8µM*
O=C(COc1ccccc1)NC[C@H]1Cn2c(-c3ccc(F)cc3)cnc2CO1	-12%[44.1 µM]
NCCCC(=O)N1CCCCC1c1nnc2n1CCNC2 (configuration not stated)	-13%
Cc1ccc(CN2CCc3c(cc(C(=O)O)n3C)C2)cc1	i
COc1ccc([C@H]2C[C@@H](O)[C@@H](O)[C@@H]2NCc2cccc(C#N)c2)cc1	-11%[44.1 µM]
COCCN1CC(Cc2ccccc2C(=O)NC(C)C)CC1=O (configuration not stated)	-2%
Cc1ccc(NC(=O)C2CCN(C(=O)c3nnn4c3COC(c3ccc(C)cc3)C4)CC2)cc1 (configuration not stated)	i
COc1cc(NC(=O)c2ccc3c(c2)N(C)C2CCCCCN2C3=O)cc(OC)c1OC (configuration not stated)	-3%
N#Cc1ccc(CN2CCC3(CC2)COCCN3C(=O)c2ccccc2)cc1	-16%[44.1 µM]
COc1ccc(C(=O)Nc2ccc(-c3noc([C@@H]4CCCN4Cc4c[nH]c5ccccc45)n3)cn2)cc1	7.9µM*
CCC(=O)N1CCN(c2nc3c(s2)CC(C(=O)Nc2ccc(F)cc2F)CC3)CC1 (configuration not stated)	5µM*
COC[C@@H]1CN(C(=O)c2ccc3ncccc3c2)C[C@H]1c1ccncc1	-2%
Cc1ccccc1S(=O)(=O)N1CCC(CCC(=O)NC2CCS(=O)(=O)C2)CC1 (configuration not stated)	-10%
COc1ccc(C(=O)N2[C@@H]3CC[C@H]2CC(NC(=O)c2cnc(C)cn2)C3)c(OC)c1 (some centres not stated)	13%
COc1ccc(-c2cn3c(n2)CO[C@@H](CNS(=O)(=O)c2ccc(C)cc2)C3)cc1	13µM*
COc1ccc(CNC(=O)[C@@H]2Cc3cn(CC4CC4)c4cccc(c34)[C@H](CC(C)C)N2)cc1	i
SMILES	Pf Dd2 inh
O=c1[nH]c(N2CCOCC2)nc2c1CCN(Cc1cccc(Br)c1)CC2	-5%[5.79 µM]
COCCn1cnc2ccc(-c3cccc(O)c3)nc2c1=O	-8%[44.1 µM]
O=C(NC1CCNCC1)C1CCN(c2nc(-c3ccccc3)nc3c2CCC3)CC1	-11%
CCNC(=O)N1CCOc2ccc(CCC(=O)Nc3ccc(C)cc3)cc2C1	-8%
CNc1cccnc1OC1CCN(C(=O)NCCOC)C1 (configuration not stated)	-6%
COc1ccc(OC)c(CN2CCC3(CC2)CC3C(=O)N(C)CCOc2ccc(C)cc2)c1 (configuration not stated)	-5%
Cc1ccc(C#N)c(-c2cc(NCc3cccnc3)nc3[nH]ccc23)n1	-24%
CSc1nc2c([nH]c3ccccc32)c(=O)n1-c1ccc(C)cc1	i
COc1ccc2[nH]cc(CCN=C(NC(=O)c3ccccc3C)Nc3nc(C)cc(C)n3)c2c1	8.9µM*
CCOC(=O)c1c(C)oc2nc(C)nc(NCc3ccccc3OC)c12	8.9µM*
CC(C)NC(=O)N1CCOc2ccc(CCC(=O)O)cc2C1	7%
O=C1CCCN1C1CCN(S(=O)(=O)c2ccccc2)CC1	32%[44.1 µM]
CC(=O)N1CCC2(C1)C(=NC1CCCC1)NC(=O)N2c1cccnc1 (configuration not stated)	1%[44.1 µM]
Cc1ccc(C2C=C(c3ccccc3)Nc3nc(NS(=O)(=O)c4ccc(C)cc4)nn32)cc1 (configuration not stated)	-14%
O=C(Nc1ccc2nc(SCCOc3ccccc3)sc2c1)c1ccccc1F	2%
CC1=C(c2ccc(F)cc2)S(=O)(=O)N=C1N1CCC(C(=O)NCCc2ccccc2)CC1	i
CCOC(=O)CCNC(=O)c1ccc2c(c1)N(CC)C1CCCCCN1C2=O (configuration not stated)	i
COc1ccc(/C=C/C(=O)Nc2nc3n(n2)C(c2ccc(F)cc2)C=C(c2ccccc2)N3)cc1 (configuration not stated)	8.9µM*
COc1ccccc1-c1ncc2c(n1)OCCN(Cc1ccc(F)cc1F)C2=O	i
COc1ccc(S(=O)(=O)N2CCc3c(C(=O)NCc4cccc(F)c4)cccc32)cc1	i
CC(C)(C)OC(=O)N1CC(NCc2ccc(C(F)(F)F)cc2)C1	-7%
COc1ccc(C2C=C(c3ccccc3)Nc3nc(NC(C)=O)nn32)cc1 (configuration not stated)	-30%
COc1ccc(CN[C@@H]2CO[C@H](CNC(=O)c3ccccc3)[C@H]2O)cc1	-11%[44.1 µM]
CSc1cccc(NC(=O)Cn2ccn3nc4c(c3c2=O)CCCC4)c1	-5%
O=C(c1ccc(OC(F)F)cc1)N1CCCC(O)(CN2CCCC2)C1 (configuration not stated)	-22%
SMILES	Pf Dd2 inh
Cc1ccc(OCCSc2nc3ccc(NC(=O)COc4ccc(F)cc4)cc3s2)cc1	19%
COc1ccccc1C(=O)NC1CCN(c2cc(-c3cccs3)[nH]n2)C1 (configuration not stated)	i
O=C(Cc1ccc(F)cc1)N1CCC2(CC1)COc1ccccc1[S+](=O)([O-])N2	-21%
Fc1ccc(Cc2nc3nccc(-c4ccc5c(c4)OCCCO5)n3n2)cc1	14µM*
CSc1ccc(/C=C/c2nc3ccccc3n2S(=O)(=O)c2ccc(F)c(C)c2)cc1	i
O=C(Cc1ccsc1)Nc1ccc2c(c1)CCC(=O)N2	-6%
Cc1ccc(CNC(=O)c2ccc(Cn3c(SCc4ccc(F)cc4)nc4cccnc43)cc2)o1	11µM*
Cc1ccc(NS(=O)(=O)c2ccc3c(c2)NC(=O)CCS3)cc1C	10µM*
CCOc1ccc(C(=O)NC2CCN(c3cc(-c4ccc(OC)cc4)[nH]n3)C2)cc1 (configuration not stated)	i
COc1ccccc1N1CCN(C(=O)C2CCN(S(=O)(=O)c3cccc4nonc34)CC2)CC1	6%
CCOc1ccccc1CNCc1cccn1-c1nnc(N2CCN(c3ccccc3)CC2)s1	7.1µM*
Cc1noc(C)c1-c1cc2c(c(-c3cccnc3)c1)C(=O)N(C)C2	-13%[44.1 µM]
O=C(c1ccc(Br)s1)N(Cc1cccnc1)c1nc2ccc(F)cc2s1	2.5µM*
Cn1nnnc1SCCNCc1ccc(F)cc1	-15%
O[C@@H]1C[C@@H](c2nc(-c3ccccc3)no2)N(Cc2cccc(OC(F)(F)F)c2)C1	i
CCOCC(=O)N1CC2CC(C1)[C@H]1CCCC(=O)N1C2 (some centres not stated)	-16%
Cc1cnc(CCNC(=O)Nc2ccc3c(c2)OCCO3)n1Cc1ccc(F)cc1	-6%
CCC(C)NC(=O)C(NC(=O)c1ccc(C)cc1)C1CCN(C(=O)c2cccc(F)c2)CC1 (configuration not stated)	10µM*
Cc1nc(N2CCN(C(=O)Cc3ccccc3Cl)CC2)cc(C(F)(F)F)n1	-18%
O=C(c1cnc(N2CCOCC2)nc1)N1CCn2nc(C(O)C3CC3)cc2C1 (configuration not stated)	9%
O=C(c1nc(-c2cc(Cl)cc(Cl)c2)c2ccccn12)N1CCCC1	2%
Cc1noc(C)c1C(=O)N1C[C@@H](CO)[C@H](c2ccccn2)C1	-11%

Bioassay records (PubChem BioAssay)
